Test results as given in PubChem BioAssay AID1347417 (National Center for Advancing Translational Sciences (NCATS), 2020).
Screen size: about 120,000 compounds; about 5,300 (4.4%) were called active. Roughly 22% stayed inconclusive and do not appear here. The full list was thinned out, with actives kept by preference. A number with no mark means an inactive call. The call rests on the fitted dose curve; in most records, active means well fitted inhibition curve with a large enough effect; inconclusive means small, poorly fitted or top-dose-only effect; inactive means no such curve, though single readings can be large or run the other way.

Test: qHTS Primary assay for Inhibitors of Plasmodium falciparum Dd2 growth in vitro; further: nearly all actives have a fitted effect of over 65% in size;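 on activity, negative = inhibition: plate controls were DMSO vehicle for no effect and reference drug for full effect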
Details: P. falciparum Dd2 growth, SYBR Green, 72 h; series mostly up to 28.9 µM; activity, negative = inhibition: at the top concentration
Outline: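 Infected erythrocytes (Dd2, 0.3% parasitemia, 2.5% hematocrit final) are added to compound in RPMI-1640/Albumax II medium, grown 72 h at 37C in low oxygen, then lysed with saponin/Triton-X containing SYBR Green and read by fluorescence.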
Potency means the concentration at half of the fitted maximal effect.

| Compound | activity, negative = inhibition | outcome | Potency |
| --- | --- | --- | --- |
| COc1ccc(-c2cc(N3CCCC(NC(=O)c4ccsc4)C3)n[nH]2)cc1 (stereo not drawn) | -8.18% | – | – |
| CC(C)Cc1ccc(S(=O)(=O)N2CCCC2c2nncn2Cc2ccncc2)cc1 (stereo not drawn) | -22.2% | – | – |
| COCc1nncn1C1CCN(C(=O)c2ccccc2OC(F)(F)F)CC1 | – | – | 10000 nM (active) |
| C[S+](=O)([O-])N1CC2(Cc3ccccc31)CN(C(=O)C1CC1)C2 | – | inactive | – |
| O=C(NCCCN1CCOCC1)C1CCN(C(=O)N2CC3CC(C2)[C@H]2CCCC(=O)N2C3)CC1 (stereo partly drawn) | -15.4% | – | – |
| COc1ccc(N2CCN(C(=O)c3ccc4c(Cl)c5c(nc4c3)CCCC5)CC2)cc1 | 13.6% | – | – |
| O=C1CC(c2ccccc2)N(Cc2ccncc2)CCCN(Cc2cccnc2)CCN1 (stereo not drawn) | – | – | 4470 nM (active) |
| COc1cccc(NC(=O)Cn2c(=O)cc(C)c3c(C)nn(-c4cccc(F)c4)c32)c1 | -8.11% | – | – |
| COc1cc(C(=O)N2CCC(Cc3nc(-c4ccccc4)no3)CC2)cc(OC)c1OC | -20.4% | – | – |
| O=C(NCc1ccccc1)[C@H]1CN2CCC1C[C@@H]2Cn1cc(-c2ccc(F)cc2)nn1 (stereo partly drawn) | -7.01% [at 44.1 µM] | – | – |
| COc1ccc(-c2cc(N3CCCC(NC(=O)c4cc(F)ccc4Cl)C3)n[nH]2)cc1 (stereo not drawn) | – | – | 8910 nM (active) |
| O=C(Cc1cccc(F)c1)NC1CCN(c2cc(C(F)(F)F)ncn2)CC1 | -19.3% | – | – |
| COc1ccc(-c2onc(C)c2C(=O)NCc2ccc3c(c2)OCO3)cc1 | -0.949% | – | – |
| COc1ccccc1-c1cc([C@H]2CN3CC[C@H]2C[C@@H]3CNCc2cccc(C#N)c2)n(C)n1 | – | inactive [at 44.1 µM] | – |
| COc1ccc(NC(=O)C2CN(S(=O)(=O)c3cccnc3)CC23CCCCC3)cc1F (stereo not drawn) | -14.2% | – | – |
| COc1ccc(-c2cc([C@H]3CN4CC[C@H]3C[C@@H]4CNC(=O)C3CC3)n(C)n2)cc1OC | -12% [at 44.1 µM] | – | – |
| CC(C)N1C[C@H](O)C[C@H]1c1nnc2n1CCN(C(=O)CCCc1ccccc1)C2 | – | inactive; activator; fitted 3.9811 uM | – |
| Cc1nc(N(C)C)ncc1C(=O)N[C@@H]1CCOC[C@H]1Oc1ccccn1 | – | inactive | – |
| COc1ccc(-c2cc(N3CCC(NC(=O)c4cccc(C)c4)CC3)n[nH]2)cc1 | -10.2% | – | – |
| CN(Cc1ccc(-c2ccccc2)cc1)C(=O)c1ccccc1F | – | inactive [at 44.1 µM] | – |
| CC(C)(C)c1csc(NC(=O)C[C@H]2NC(=O)c3ccccc3NC2=O)n1 | – | inactive | – |
| COCc1cc(CC2(NCC(C)(C)C)COC2)no1 | -17.5% [at 44.1 µM] | – | – |
| Clc1ccc(CN2CCC3(CC2)CC(c2ccccc2)=NO3)cc1 | -16.7% | – | – |
| CCCN(CC1CCOC1)S(=O)(=O)c1ccc2c(c1)CCCC2 (stereo not drawn) | 7.48% [at 5.79 µM] | – | – |
| COc1ccccc1-n1cc(C(=O)N2CCc3c(Cl)cccc3C2)cn1 | -17.5% | – | – |
| COc1ccccc1NC(=O)C1c2ccccc2C(=O)N(CC(C)C)C12CCCC2 (stereo not drawn) | – | – | 3550 nM (active) |
| Cc1cc(C(=O)N2CCCCCCn3c(nnc3-c3ccc(F)cc3)CC2)nn1C | -22.6% | – | – |
| CCC(CC)NC(=O)c1ccc(-c2nnc3ccc(NC(=O)C4CCC4)cn23)cc1 | – | – | 2510 nM (active) |
